Screens from PubChem.
Compounds with a hit are over-represented: about 10% of the library has one in this group of screens.
Six1-Eya2 blk: inhibitors of human Six1/Eya2 interaction; activity change, % (concentration not given with the values); Q15475+O00167; AlphaScreen GST-Six1/His-Eya2 binding, biochemical; hits give low values; 360,000 compounds, 0.56% hits; in the data active = activity change below about -65%; inconclusive = mostly about -30% to -63%; also: % is scaled to controls: 0 for no effect and ±100 for the full control effect
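GST-Six1 + His-Eya2 (5X stock: 250/500 nM); Tris pH 8.0, 300 mM NaCl, 0.05% BSA, 0.02% Tween 20; GSH donor/Ni acceptor beads; 1 h 37 °C dark; AlphaScreen readout.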
CtBP-E1A inh: inhibitors of CtBP/E1A interaction; AID 651724; 340,000 compounds, 0.49% hits; AlphaScreen GST-E1A/His-CtBP binding, 1536-well; hits give low values; activity change, % (concentration not given with the values); in the data active = activity change below about -65%; inconclusive = mostly about -30% to -63%; also: % is scaled to controls: 0 for no effect and ±100 for the full control effect
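In 5 uL wells, 23 nL compound meets equimolar GST-E1A and His-CtBP (5X stock 125 nM each) for 2 h, 37 °C. Beads (5X, 50 ug/mL) then 1 h, 37 °C, dark.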
BAZ2B inh: inhibitors of human BAZ2B bromodomain | Q9UIF8 | AlphaScreen BAZ2B-H3K14Ac peptide displacement | Potency, µM (series often up to 114 µM), without a hit: at the top dose activity change, negative = inhibition, usual class: inhibitors | 360,000 compounds, 4.4% hits | AID 504333; also: potency is read from the fitted curve at half-maximal effect; % is scaled to controls: 0 for no effect and ±100 for the full control effect; nearly all actives have a fitted effect of over 60% in size
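Compounds, titrated to a top concentration of 110 uM, were incubated 30 min at room temperature with preformed BAZ2B/acetyl-K14 H3 peptide complex (50 nM each). Proximity signal was measured by AlphaScreen after 20 min with beads.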
JMJD2A Tudor: inhibitors of human JMJD2A Tudor domain; O75164; AlphaScreen JMJD2A-Tudor / H3K4me3 peptide binding; Potency, µM (series often up to 114 µM), for the others: at the highest dose activity change, negative = inhibition, usual class: inhibitors; 390,000 compounds, 4.4% hits; AID 504339; also: potency is read from the fitted curve at half-maximal effect; % is scaled to controls: 0 for no effect and ±100 for the full control effect; nearly all actives have a fitted effect of over 50% in size
HP1b binding inh: blocks HP1-beta chromodomain binding to methylated histone tails. AlphaScreen HP1-beta / biotin-H3K9me3 peptide binding. Potency, µM (top dose mostly 114 µM), for the others: top-dose activity change, negative = inhibition, most hits filed as inhibitors. 390,000 compounds, 0.56% hits. AID 540317; also: potency is read from the fitted curve at half-maximal effect; nearly all actives have a fitted effect of over 70% in size
Target sequence (P83916 whole entry, looked up): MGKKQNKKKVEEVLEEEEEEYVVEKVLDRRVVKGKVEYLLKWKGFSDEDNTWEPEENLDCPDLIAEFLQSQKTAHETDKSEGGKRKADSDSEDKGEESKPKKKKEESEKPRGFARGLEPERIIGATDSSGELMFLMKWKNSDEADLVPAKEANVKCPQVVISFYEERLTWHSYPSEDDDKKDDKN
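AlphaScreen: HP1-beta (50 nM) preformed 30 min with biotin-H3(1-18)K9me3 peptide (50 nM) in PBS pH 7.4, 0.01% Tween-20. Compound added for 30 min at RT, then streptavidin donor/nickel chelate acceptor beads (10 ug/mL) for 30 min.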
G9a block: blocks human histone lysine methyltransferase G9a. G9a H3K9 monomethylation, AlphaScreen, 2 h. Potency, µM (doses to about 102 µM), for inactives: top-dose activity, negative = inhibition, usual class: inhibitors. 350,000 compounds, 8.8% hits; also: potency is read from the fitted curve at half-maximal effect; % is scaled to controls: 0 for no effect and ±100 for the full control effect; nearly all actives have a fitted effect of over 75% in size
Target sequence (Q96KQ7 913-1193 limits assumed): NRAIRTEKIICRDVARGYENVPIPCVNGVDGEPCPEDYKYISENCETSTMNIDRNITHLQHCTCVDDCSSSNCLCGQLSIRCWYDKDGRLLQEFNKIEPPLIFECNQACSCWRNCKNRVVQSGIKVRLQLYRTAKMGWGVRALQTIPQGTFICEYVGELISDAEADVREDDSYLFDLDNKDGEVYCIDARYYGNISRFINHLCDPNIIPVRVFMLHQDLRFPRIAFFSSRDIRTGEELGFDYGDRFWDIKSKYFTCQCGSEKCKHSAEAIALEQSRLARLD
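G9a (20 nM) preincubated 15 min RT with compounds, then 500 nM biotinylated H3K9 peptide and 20 uM SAM added; 2 h RT reaction. Monomethyl-H3K9 product detected by AlphaScreen with anti-H3K9me1 antibody, streptavidin donor and anti-rabbit IgG acceptor beads.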
Active calls of the source: *; [ ] = another dose, or the depositor's remark. Unless noted, calls follow the shape of the dose curve; as a rule, active = well fitted inhibition curve with a large enough effect; inconclusive = small, poorly fitted or top-dose-only effect; inactive = no such curve, though single readings can be large or run the other way.

What do the screens show for `Cc1[nH]c(=O)[nH]c(=O)c1S(=O)(=O)N1CCN(c2ccccc2Cl)CC1`?
BAZ2B inh: 3%; JMJD2A Tudor: 8%; HP1b binding inh: 20%; G9a block: -38%[59 µM]

Results for O=C1ON=C(c2ccc([N+](=O)[O-])cc2)/C1=C/c1ccccc1O ?
Six1-Eya2 blk: -4; CtBP-E1A inh: -1; BAZ2B inh: -24%; JMJD2A Tudor: -13%; HP1b binding inh: 32%; G9a block: 79µM*

What do the screens show for `CCOC(=O)CSc1nc(-c2ccc(C)cc2C)cc(-c2ccccc2)c1C#N`?
BAZ2B inh: 84%; JMJD2A Tudor: 112%; HP1b binding inh: 222%; G9a block: 192%[59 µM]

What do the screens show for `CCOc1cc2[nH]c(=O)n(CCCN3CCN(c4ccc(OC)cc4)CC3)c(=O)c2cc1OCC`?
Six1-Eya2 blk: 3; CtBP-E1A inh: -1; BAZ2B inh: inconclusive; JMJD2A Tudor: inconclusive; HP1b binding inh: -22%; G9a block: 10µM*

Results for O=C(N/N=C/c1ccccn1)c1cc(Br)ccc1O ?
Six1-Eya2 blk: -24; CtBP-E1A inh: inconclusive; BAZ2B inh: 2%; JMJD2A Tudor: -27%; HP1b binding inh: 43%; G9a block: -7%

What do the screens show for `O=C(NNc1nc2ccc(Cl)cc2s1)c1cc(-c2cccs2)nc2ccccc12`?
Six1-Eya2 blk: -9; CtBP-E1A inh: -2; BAZ2B inh: -34%; JMJD2A Tudor: inconclusive; HP1b binding inh: 49%; G9a block: -9%

What do the screens show for `Cc1ccc(CCNC(=O)c2cn(C)c3ccc(S(=O)(=O)N(C)C4CCCCC4)cc3c2=O)cc1`?
JMJD2A Tudor: -28%; HP1b binding inh: -1%; G9a block: -5%[59 µM]

How did O=C(Nc1nc2ccccc2[nH]1)c1ccc(Cl)c(S(=O)(=O)N2CCCC2)c1 do in these assays?
Six1-Eya2 blk: inconclusive; CtBP-E1A inh: -73*; BAZ2B inh: -5%; JMJD2A Tudor: -27%; HP1b binding inh: 7%; G9a block: 9%

What do the screens show for `COc1ccc(Nc2oc(COc3ccccc3F)nc2C#N)cc1`?
Six1-Eya2 blk: -9; CtBP-E1A inh: -1; BAZ2B inh: inconclusive; JMJD2A Tudor: inconclusive; HP1b binding inh: -5%; G9a block: 35µM*

How did CCOc1ccccc1NC(=O)COc1cccc2c(=O)n(CCOC)ccc12 do in these assays?
BAZ2B inh: -6%; JMJD2A Tudor: -8%; HP1b binding inh: -7%; G9a block: -8%[59 µM]

How did CC1=NN(C(=O)c2ccc(Cl)cc2)C(O)(c2ccccc2)C1 (stereo not drawn) do in these assays?
Six1-Eya2 blk: -8; CtBP-E1A inh: -1; BAZ2B inh: 50µM*; JMJD2A Tudor: inconclusive; HP1b binding inh: 27%

Results for O=C(c1ccc(Cn2c(=S)[nH]c3ccc(N4CCOCC4)cc3c2=O)cc1)N1CCN(c2ccc(F)cc2)CC1 ?
Six1-Eya2 blk: -25; CtBP-E1A inh: -21; BAZ2B inh: 8%; JMJD2A Tudor: -15%; HP1b binding inh: 12%; G9a block: -36%

How did Cc1ccc(C)c(NC(=O)c2cc(S(=O)(=O)N3CCN(c4cccc(Cl)c4)CC3)ccc2F)c1 do in these assays?
BAZ2B inh: 3%; JMJD2A Tudor: -27%; HP1b binding inh: 6%; G9a block: 2%[59 µM]

How did COc1ccc(C2CC(c3ccc4ccccc4c3)=NN2C(=O)CNC2CCCCC2)cc1 (stereo not drawn) do in these assays?
Six1-Eya2 blk: -9; BAZ2B inh: 56µM*; JMJD2A Tudor: 22µM*; HP1b binding inh: inconclusive; G9a block: 10µM*

How did COc1ccc(CCN(C)C(=O)C2CCN(Cc3ccccc3)CC2)cc1OC do in these assays?
Six1-Eya2 blk: 1; CtBP-E1A inh: -3; BAZ2B inh: 12%; JMJD2A Tudor: 22µM*; HP1b binding inh: inconclusive; G9a block: 11%

What do the screens show for `Cc1cccc(Cn2c(=O)n(Cc3ccccc3)c(=O)c3sc4ccccc4c32)c1`?
BAZ2B inh: 1%; JMJD2A Tudor: 4%; HP1b binding inh: 24%; G9a block: 1%[59 µM]

What do the screens show for `Cc1ccc(C(=O)N2Cc3ccccc3CC2C(=O)O)cc1` (stereo not drawn)?
Six1-Eya2 blk: 4; CtBP-E1A inh: 12; BAZ2B inh: -26%; JMJD2A Tudor: inconclusive; HP1b binding inh: 25%; G9a block: 35µM*

What do the screens show for `O=[N+]([O-])c1ccc(Cl)c(CN2CCN(c3ncccn3)CC2)c1`?
Six1-Eya2 blk: 0; CtBP-E1A inh: -13; BAZ2B inh: inconclusive; JMJD2A Tudor: inconclusive; HP1b binding inh: -1%; G9a block: 71µM*

How did CC1CCCN(C2=C(Cl)C(=O)N(c3cccc(Cl)c3)C2=O)C1 (stereo not drawn) do in these assays?
Six1-Eya2 blk: 62; CtBP-E1A inh: 0; BAZ2B inh: 95%; JMJD2A Tudor: 93%; HP1b binding inh: 253%; G9a block: 64%[59 µM]

Results for CCc1ccc(NC(=O)Nc2cn(C)c(=O)c3ccccc23)cc1 ?
BAZ2B inh: -11%; JMJD2A Tudor: -13%; HP1b binding inh: 31%; G9a block: 10µM*

How did Cn1nc(SCC(=O)O)sc1=S do in these assays?
Six1-Eya2 blk: 1; CtBP-E1A inh: 8; BAZ2B inh: 1%; JMJD2A Tudor: -5%; HP1b binding inh: 40%; G9a block: -26%[59 µM]

How did Cc1ccc(-c2nnc(Nc3cccc(Br)c3)c3ccccc23)cc1S(=O)(=O)N1CCN(C)CC1 do in these assays?
BAZ2B inh: inconclusive; JMJD2A Tudor: inconclusive; HP1b binding inh: 3%; G9a block: -51%[59 µM]

How did O=C(c1ccc([N+](=O)[O-])s1)N1CCN(c2cccc(Cl)c2)CC1 do in these assays?
Six1-Eya2 blk: -12; CtBP-E1A inh: 14; BAZ2B inh: 25µM*; JMJD2A Tudor: 45µM*; HP1b binding inh: inconclusive; G9a block: 22µM*

Results for Cn1nc(C(=O)Nc2ccc(Cl)c(S(=O)(=O)N3CCOCC3)c2)c2ccccc2c1=O ?
Six1-Eya2 blk: -29; CtBP-E1A inh: -25; BAZ2B inh: 3%; JMJD2A Tudor: -21%; HP1b binding inh: 30%; G9a block: 6%[12.7 µM]

What do the screens show for `c1ccc(CNc2ncnc3nc(N4CCOCC4)[nH]c23)cc1`?
JMJD2A Tudor: -13%; HP1b binding inh: 33%

What do the screens show for `O=c1oc2ccccc2c(N2CCCCC2)c1CN1CCCC1`?
Six1-Eya2 blk: 3; CtBP-E1A inh: -3; BAZ2B inh: 6%; JMJD2A Tudor: 4%; HP1b binding inh: 23%; G9a block: 11%[59 µM]

How did O=C1CC(SC2=NCCS2)C(=O)N1c1ccc(Cl)cc1 (stereo not drawn) do in these assays?
Six1-Eya2 blk: 2; CtBP-E1A inh: -13; BAZ2B inh: 9%; JMJD2A Tudor: 5%; HP1b binding inh: 43%; G9a block: -17%[59 µM]
